Screens as filed in PubChem BioAssay.
The list is not random: actives were taken first. Their share in the collection is about 5.7%.
ATXN2 expr inh – Primary qHTS for Inhibitors of ATXN expression | AID 1745845, 2022 | HEK-293 ATXN2-luciferase reporter, luminescence, 24 h | hit rate 0.72% among 360,000 | Potency, µM (highest dose often 57 µM), without a hit: at the top dose activity change, negative = inhibition, usual class: inhibitors; note: potency is the fitted concentration of half-maximal effect; % is set by controls: 0 for no effect and ±100 for the full control effect; nearly all actives have a fitted effect of over 55% in size
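qHTS (up to 57 uM final) was run with 24 h compound exposure of reporter cells at 37 °C. Each well was multiplexed: SteadyGlo luminescence measured ATXN2-luciferase expression after a fluorogenic Gly-Phe-AFC viability readout (25 uM final).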
ATXN viability – Viability Counterscreen for Primary qHTS for Inhibitors of ATXN expression; S2 cells (HEK-293 line with an ATXN2-luciferase reporter) viability, CellTiter-Fluor protease fluorescence, 24 h; Potency, µM (highest dose often 56.7 µM), usual class: cytotoxic; hit rate 0.49% among 400,000; AID 651635, 2014; note: potency is the fitted concentration of half-maximal effect; nearly all actives have a fitted effect of over 40% in size
IL1B secr inh – qHTS for Inhibitors of Inflammasome Signaling: IL-1-beta AlphaLISA Primary Screen | THP-1 LPS/ATP IL-1B secretion, AlphaLISA, 16 h; hits give low values | activity change, % at 57.5 µM | hit rate 4.7% among 360,000 | AID 743279, 2014; in the data active = activity change below about -50%; inconclusive = mostly about -30% to -49%; note: % is set by controls: 0 for no effect and ±100 for the full control effect
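THP-1 cells pretreated 1 hr with compounds (up to 57.5 uM final), then stimulated with LPS (250 ng/mL final) plus ATP (1.25 mM final); secreted IL-1B measured by AlphaLISA after 16 hr, decreased signal indicating inhibition.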
HepG2 viability – qHTS for Inhibitors of TGF-b: Cytotox Counterscreen. HepG2 CAGA-GFP viability, ATP luminescence, 18 h. Potency, µM (top dose mostly 46.1 µM), inactives show at the highest dose activity change, negative = cytotoxicity, usual class: cytotoxic. hit rate 0.76% among 410,000; note: potency is the fitted concentration of half-maximal effect
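CellTiter-Glo luminescence gave cytotoxicity after 18 hours at 37 degrees C. The cells were HepG2 CAGA-GFP in 1% FBS DMEM, stimulated with 500 pg/mL TGF-beta after compound addition. %Activity was normalised to no-cell wells (complete cell-killing) and DMSO (no toxicity), and curves were fitted and classified.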
TGFb inhibitor – qHTS for Inhibitors of TGF-b; HepG2 CAGA-GFP TGF-b/SMAD3 reporter, GFP fluorescence, 18 h; TGF-beta stimulated, 500 pg/mL final; Potency, µM (series often up to 46.1 µM), for the others: at the top dose activity, negative = inhibition, most hits filed as inhibitors; hit rate 1.2% among 410,000; note: potency is the fitted concentration of half-maximal effect; % is set by controls: 0 for no effect and ±100 for the full control effect; nearly all actives have a fitted effect of over 65% in size
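GFP signal (ex488/em500-530) from TGF-beta-stimulated HEPG2 CAGA-GFP cells, 500 pg/mL final, 18 h at 37 degrees C in DMEM plus 1% FBS, normalized to unstimulated and DMSO-stimulated controls.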
* = called active by the depositor. Unless noted, calls come from the whole dose curve; as a rule, active = well fitted curve in the direction sought with a large enough effect; inconclusive = small, poorly fitted or top-dose-only effect, or another doubt; inactive = no such curve, though single readings can be large; an effect the other way counts as inactive or inconclusive.

For CCCCNC(=O)CCCN1C(=O)c2ccccc2Sc2ncccc21 the results were HepG2 viability -10% and TGFb inhibitor -4%.
For CC(C)(C)OC(=O)n1cc(/C=N/NC(=O)c2ccco2)c2ccccc21 the results were ATXN2 expr inh 14%, ATXN viability inactive, IL1B secr inh -60*, HepG2 viability -1% and TGFb inhibitor -7%.
For CCN(CC)c1ccc(N=Cc2ccc([N+](=O)[O-])o2)cc1 the results were ATXN2 expr inh 0%, ATXN viability inactive, IL1B secr inh -67*, HepG2 viability -77% and TGFb inhibitor -29%.
`COC(=O)c1ccccc1S(=O)(=O)Oc1ccc(-c2ccc(C(=O)O)cc2)cc1` gave ATXN2 expr inh 4%, ATXN viability inactive, IL1B secr inh -99*, HepG2 viability -30% and TGFb inhibitor -5%.
`O=[N+]([O-])c1cc(C(F)(F)F)ccc1NCCNC(=S)Nc1ccc(Cl)cc1` gave ATXN2 expr inh inconclusive, ATXN viability inconclusive, IL1B secr inh -88*, HepG2 viability 10µM* and TGFb inhibitor 5µM*.
Screening CCCCCCC[n+]1c(/C=C/c2ccc(N(C)C)cc2)sc2ccccc21 returned HepG2 viability -96% and TGFb inhibitor inconclusive.
For O=C(N/N=C/C(Br)=C/c1ccccc1)C(O)c1ccccc1 (stereo not drawn) the results were ATXN2 expr inh 43%, ATXN viability inactive, IL1B secr inh -20, HepG2 viability -26% and TGFb inhibitor -23%.
O=C1c2ccc(Oc3cccc([N+](=O)[O-])c3)cc2C(=O)N1c1ccccn1 was read as ATXN viability inactive, IL1B secr inh 2, HepG2 viability 2% and TGFb inhibitor 7%.
CC(C)(C)C(=O)Nc1sc(-c2ccccc2)cc1C(=O)O was read as ATXN2 expr inh 180%, ATXN viability inactive, IL1B secr inh -78*, HepG2 viability 1% and TGFb inhibitor -5%.
`O=C(/C=C/c1ccccn1)c1cc(Cl)cc(Cl)c1O` gave ATXN2 expr inh inconclusive, ATXN viability inactive, IL1B secr inh -80*, HepG2 viability -30% and TGFb inhibitor -25%.
Screening c1ccc(Sc2ccccn2)cc1 returned ATXN2 expr inh -5%, ATXN viability inactive, IL1B secr inh 1, HepG2 viability -8% and TGFb inhibitor 2%.
`CC(NC(=O)c1ccco1)c1nnc2n1CCN(Cc1ccc(N(C)C)cc1)CC2` (stereo not drawn) gave ATXN viability inactive.
For O=Cc1ccccc1C=O the results were ATXN2 expr inh 9% and ATXN viability inactive.
COc1cccc(CNc2nc3cc(-c4cscc4C)sc3c(=O)n2C)c1 was read as ATXN2 expr inh inconclusive, ATXN viability inactive, IL1B secr inh -57*, HepG2 viability -27% and TGFb inhibitor inconclusive.
CCOc1ccc2oc(=O)cc(CN3CCN(c4ccc(OC)cc4)CC3)c2c1 was read as HepG2 viability -44% and TGFb inhibitor -22%.
